# Test results as given in PubChem BioAssay (NCI).
# Compounds without any hit were thinned out: in the full panel of roughly 79,000, 15% have a hit. A number with no mark means an inactive call. Calls of active or inactive are those of the source. Cut-off read from the data, not from the text of the source: active = growth inhibition above about 70%; inactive = the rest.
# Columns and labels:
# [1] = NCI Yeast Anticancer Drug Screen. Data for the rad50 strain (AID 155);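 note: 0% = growth of vehicle-only cultures of the same strain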; conditions: S. cerevisiae rad50 strain growth inhibition, hits give high values
# How it was run: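 Compounds were tested on a yeast strain with an engineered DNA damage repair alteration; the reported value is growth inhibition normalised to vehicle treatment.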
# [2] = NCI Yeast Anticancer Drug Screen. Data for the mec2-1 strain (AID 157); conditions: S. cerevisiae mec2-1 strain, hits give high values
# How it was run: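 Strain: mec2-1 (DNA repair/cell cycle alteration). Compound exposure, then growth measured; inhibition expressed relative to vehicle.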
# [3] = NCI Yeast Anticancer Drug Screen. Data for the sgs1 mgt1 strain (AID 161);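 note: 0% = growth of cultures given vehicle only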; conditions: S. cerevisiae sgs1 mgt1 strain, hits give high values
# How it was run: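 Mutant yeast exposed to compound; growth scored against vehicle-only wells.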
# [4] = NCI Yeast Anticancer Drug Screen. Data for the cln2 rad14 strain (AID 165);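 note: 0% = growth equal to vehicle treated cultures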; conditions: S. cerevisiae cln2 rad14 strain, hits give high values
# How it was run: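 Compounds are applied to the cln2 rad14 yeast strain, and growth is then compared with that of vehicle-treated cultures to give inhibition.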
# [5] = NCI Yeast Anticancer Drug Screen. Data for the bub3 strain (AID 167); conditions: S. cerevisiae bub3 mutant strain, hits give high values
# How it was run: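 Growth of a checkpoint-deficient yeast mutant is measured after compound exposure. Values represent inhibition relative to vehicle.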
# [6] = NCI Yeast Anticancer Drug Screen. Data for the mlh1 rad18 strain (AID 175); conditions: S. cerevisiae mlh1 rad18 strain growth inhibition, hits give high values
# How it was run: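 Read-out is yeast growth inhibition, calculated against vehicle-only controls. The compound was applied to a strain engineered with DNA damage repair alterations.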
# [7] = at 5.0 µM (retest, dose inferred, filed as 0.5)
# [8] = at 50.0 µM (retest, dose inferred, filed as 5.0)
Structure (SMILES),"growth inhibition [1, 7] [%]","growth inhibition [1, 8]",growth inhibition ([1]; at 50.0 µM),"growth inhibition [2, 7] [%]","growth inhibition [2, 8]",growth inhibition ([2]; at 50.0 µM),"growth inhibition [3, 7] [%]","growth inhibition [3, 8]",growth inhibition ([3]; at 50.0 µM),"growth inhibition [4, 7] [%]","growth inhibition [4, 8]",growth inhibition ([4]; at 50.0 µM),"growth inhibition [5, 7] [%]","growth inhibition [5, 8]",growth inhibition ([5]; at 50.0 µM),"growth inhibition [6, 7] [%]","growth inhibition [6, 8]",growth inhibition ([6]; at 50.0 µM)
CC1=C(/C=C/C(C)=N/NC(N)=S)C(C)(C)CCC1,24,87% (active),84.5% (active),5,88% (active),80.5% (active),22,88% (active),65.8%,15,85% (active),76.9% (active),16,86% (active),80.1% (active),6,89% (active),85% (active)
CN(C)C(=O)c1ccc(SC(=S)NCc2ccccc2)cc1,11,99% (active),98.5% (active),0,100% (active),97% (active),3,98% (active),97.8% (active),7,99% (active),96.2% (active),-11,99% (active),81% (active),24,42%,98.8% (active)
CCCCCCCC/C=C\CCCCCCCCN1CCOCC1,-2,-2%,99.2% (active),0,-2%,99.3% (active),-4,5%,99.2% (active),11,3%,97.5% (active),15,19%,99.1% (active),-3,1%,99.2% (active)
Cc1ccc(NC(=O)c2cc3ccccc3c(N=Nc3cc(S(=O)(=O)O)ccc3O)c2O)c(C)c1,33,85% (active),71.8% (active),33,84% (active),52.3%,56,92% (active),78.7% (active),29,43%,59.9%,50,92% (active),82.8% (active),57,87% (active),80.8% (active)
O=C1Sc2sc(=S)sc2SC1c1ccccc1 (stereo not given),-4,87% (active),40.5%,-1,91% (active),36.5%,5,98% (active),82.2% (active),-1,79% (active),58.1%,-4,95% (active),32.6%,2,97% (active),90.5% (active)
